# According to PubChem BioAssay (NCATS):
# Inconclusive results are not listed. A call without a number means that no potency is given here. Active and inactive are the calls of the source. Unless noted, calls come from the whole dose curve; as a rule, active = well fitted curve in the direction sought with a large enough effect; inconclusive = small, poorly fitted or top-dose-only effect, or another doubt; inactive = no such curve, though single readings can be large; an effect the other way counts as inactive or inconclusive.
# Assays:
# [1] = molecular target: Calcium and integrin-binding protein 1 (Homo sapiens) (UniProt Q99828); experiment: Primary qHTS for Identification of Calcium Integrin Binding Protein 1 (CIB1) Competitor (AID 1508620);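 note: GST tagged CIB1 binding a fluorescein labelled alphaIIb integrin peptide tracer; top concentration of the series differs between compounds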
# Calcium and integrin-binding protein 1 (Homo sapiens), sequence (Q99828 whole entry, looked up): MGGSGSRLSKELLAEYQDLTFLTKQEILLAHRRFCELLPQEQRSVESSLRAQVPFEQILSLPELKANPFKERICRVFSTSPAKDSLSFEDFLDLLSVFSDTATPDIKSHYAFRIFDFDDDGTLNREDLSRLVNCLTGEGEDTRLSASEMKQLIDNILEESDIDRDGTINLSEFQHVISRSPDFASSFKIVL
# Procedure, shortened: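 CIB1-GST (1 uM final) and compound incubated 15 min at room temperature before adding FITC-alphaIIb peptide tracer (100 nM final). Competition for binding read by fluorescence polarization (ex 480, em 540) after another 15 min at room temperature.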
# [2] = molecular target: DNA repair nuclease/redox regulator APEX1 (Homo sapiens) (UniProt P27695); experiment: qHTS Validation Assay for Inhibitors of the Human Apurinic/apyrimidinic Endonuclease 1 (APE1) (AID 1705;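 note: TAMRA fluorescence gain over two minutes as APE1 cuts a quenched THF abasic duplex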)
# DNA repair nuclease/redox regulator APEX1 (Homo sapiens), sequence (P27695 whole entry, looked up): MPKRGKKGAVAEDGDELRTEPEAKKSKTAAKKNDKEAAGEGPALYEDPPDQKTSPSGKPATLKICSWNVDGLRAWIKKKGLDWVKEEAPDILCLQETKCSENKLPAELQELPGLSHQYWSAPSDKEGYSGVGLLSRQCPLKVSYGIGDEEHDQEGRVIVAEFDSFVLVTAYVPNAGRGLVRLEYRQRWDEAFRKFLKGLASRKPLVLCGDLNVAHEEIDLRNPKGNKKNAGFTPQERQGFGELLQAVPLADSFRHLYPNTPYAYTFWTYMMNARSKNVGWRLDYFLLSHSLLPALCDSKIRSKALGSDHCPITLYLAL
# Procedure, shortened: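 Read-out: TAMRA fluorescence (525 nm ex, 598 nm em) from cleavage of a quenched THF abasic-site duplex, 50 nM final; activity taken as intensity change between third and first of three reads 60 s apart.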
# [3] = Counterscreen for APE1 Inhibitors: Fluorescent Dye Displacement Validation Assay (AID 1707)
# Procedure, shortened: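 Compounds are scored by their ability to displace Thiazole Orange (250 nM) from a 50 nM TAMRA-tagged duplex bearing a tetrahydrofuran abasic site. Buffer is 50 mM Tris-HCl pH7.5, 50mM NaCl, 2 mM MgCl2, 0.01% Tween-20.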
# [4] = molecular target: Endonuclease 4 (Escherichia coli (strain K12)) (UniProt P0A6C1); experiment: Counterscreen for APE1 Inhibitors: qHTS Validation Assay for Inhibitors of Endonuclease IV (AID 1708)
# Procedure, shortened: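 Enzymatic AP-site incision assay using a double-stranded THF substrate labelled with TAMRA and BHQ-2; released fluorescence signals activity. Enzyme 2 nM, substrate 50 nM, 15 min compound preincubation.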
# [5] = qHTS for differential inhibitors of proliferation of Plasmodium falciparum line 7G8 (AID 1815);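 note: potency is the fitted concentration of half-maximal effect; parasite growth measured after three days of incubation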
# [6] = qHTS for differential inhibitors of proliferation of Plasmodium falciparum line GB4 (AID 1816); conditions: Potency: Plasmodium falciparum GB4 proliferation inhibition;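 note: potency is the fitted concentration of half-maximal effect; parasite growth measured after 72 h incubation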
# [7] = qHTS for differential inhibitors of proliferation of Plasmodium falciparum line 3D7 (AID 1876); note: potency is the fitted concentration of half-maximal effect
# [8] = qHTS for differential inhibitors of proliferation of Plasmodium falciparum line D10 (AID 1877);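 note: potency is the fitted concentration of half-maximal effect; parasites grown with compound for 72 h before DNA staining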
# [9] = qHTS for differential inhibitors of proliferation of Plasmodium falciparum line Dd2 (AID 1882); conditions: Potency: Plasmodium falciparum Dd2 proliferation inhibition; note: potency is the fitted concentration of half-maximal effect; nearly all actives have a fitted effect of over 65% in size
# Procedure, shortened: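 SYBR Green I DNA fluorescence read-out, ex 485/em 535 nm. Signals were normalized to 0.29 uM artemisinin and DMSO wells, then corrected using vehicle-only plates flanking each stack. Parasite growth ran 72 h in erythrocytes before lysis.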
# [10] = qHTS for differential inhibitors of proliferation of Plasmodium falciparum line W2 (AID 1883); conditions: Potency: Plasmodium falciparum W2 proliferation inhibition;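 note: potency is the fitted concentration of half-maximal effect; parasites grown with compound for 72 h before lysis and staining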
# [11] = qHTS for differential inhibitors of proliferation of Plasmodium falciparum line HB3 (AID 1886); conditions: Potency: Plasmodium falciparum HB3 proliferation inhibition;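 note: potency is the fitted concentration of half-maximal effect; parasites grown with compound for 72 h before SYBR Green readout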
# [12] = molecular target: Ferritin light chain (Equus caballus) (UniProt P02791); experiment: qHTS Validation Assay for Identification of Novel General Anesthetics (AID 2323)
# Ferritin light chain (Equus caballus), sequence (P02791 2-175 limits assumed): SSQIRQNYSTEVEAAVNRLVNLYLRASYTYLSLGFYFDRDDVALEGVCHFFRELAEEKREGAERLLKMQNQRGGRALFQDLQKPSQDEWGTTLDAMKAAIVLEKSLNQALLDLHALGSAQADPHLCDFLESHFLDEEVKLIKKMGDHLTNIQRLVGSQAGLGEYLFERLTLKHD
# Procedure, shortened: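 10 uM horse-spleen apoferritin + 1-AMA (50% saturated, PBS); cpd pin-transferred, 10 min RT. Ex 380/Em 535 nm endpoint. Activity normalized between free 1-AMA and 1-AMA/apoferritin; 4-parameter Hill fit of concentration-response.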
# [13] = molecular target: ATP-dependent DNA helicase Q1 (Homo sapiens) (UniProt P46063); experiment: qHTS Validation Assay for Inhibitors of RecQ-Like Dna Helicase 1 (RECQ1) (AID 2353)
# ATP-dependent DNA helicase Q1 (Homo sapiens), sequence (P46063 whole entry, looked up): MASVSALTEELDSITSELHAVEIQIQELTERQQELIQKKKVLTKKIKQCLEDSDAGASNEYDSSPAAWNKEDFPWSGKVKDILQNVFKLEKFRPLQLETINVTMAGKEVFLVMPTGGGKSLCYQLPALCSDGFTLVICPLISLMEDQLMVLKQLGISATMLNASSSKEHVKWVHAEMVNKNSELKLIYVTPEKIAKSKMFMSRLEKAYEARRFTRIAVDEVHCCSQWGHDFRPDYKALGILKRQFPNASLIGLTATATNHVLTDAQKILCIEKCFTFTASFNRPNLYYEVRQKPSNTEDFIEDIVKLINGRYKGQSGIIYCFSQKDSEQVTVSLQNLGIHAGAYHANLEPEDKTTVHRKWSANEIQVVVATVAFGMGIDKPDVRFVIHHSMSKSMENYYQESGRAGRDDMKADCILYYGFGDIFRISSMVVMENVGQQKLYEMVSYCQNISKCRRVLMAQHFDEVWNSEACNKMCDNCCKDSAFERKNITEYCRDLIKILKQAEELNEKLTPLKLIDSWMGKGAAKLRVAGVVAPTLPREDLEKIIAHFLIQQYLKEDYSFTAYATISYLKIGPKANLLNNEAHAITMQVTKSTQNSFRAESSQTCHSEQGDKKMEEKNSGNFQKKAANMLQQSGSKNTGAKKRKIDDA
# Procedure, shortened: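 50 nM RECQ1T1 preincubated 15 min with compound in Tris pH 8.0 buffer with MgCl2, DTT, Tween-20 and 2.5 ug/ml poly(dI-dC); started with 200 nM TAMRA/BHQ-2 forked duplex and 2 mM ATP. Unwinding read as fluorescence (525/598 nm), two reads 2 h apart.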
# [14] = molecular target: RecQ-like DNA helicase BLM (Homo sapiens) (UniProt P54132); experiment: qHTS Validation Assay for Inhibitors of Bloom's syndrome helicase (BLM) (AID 2364)
# RecQ-like DNA helicase BLM (Homo sapiens), sequence (P54132 whole entry, looked up): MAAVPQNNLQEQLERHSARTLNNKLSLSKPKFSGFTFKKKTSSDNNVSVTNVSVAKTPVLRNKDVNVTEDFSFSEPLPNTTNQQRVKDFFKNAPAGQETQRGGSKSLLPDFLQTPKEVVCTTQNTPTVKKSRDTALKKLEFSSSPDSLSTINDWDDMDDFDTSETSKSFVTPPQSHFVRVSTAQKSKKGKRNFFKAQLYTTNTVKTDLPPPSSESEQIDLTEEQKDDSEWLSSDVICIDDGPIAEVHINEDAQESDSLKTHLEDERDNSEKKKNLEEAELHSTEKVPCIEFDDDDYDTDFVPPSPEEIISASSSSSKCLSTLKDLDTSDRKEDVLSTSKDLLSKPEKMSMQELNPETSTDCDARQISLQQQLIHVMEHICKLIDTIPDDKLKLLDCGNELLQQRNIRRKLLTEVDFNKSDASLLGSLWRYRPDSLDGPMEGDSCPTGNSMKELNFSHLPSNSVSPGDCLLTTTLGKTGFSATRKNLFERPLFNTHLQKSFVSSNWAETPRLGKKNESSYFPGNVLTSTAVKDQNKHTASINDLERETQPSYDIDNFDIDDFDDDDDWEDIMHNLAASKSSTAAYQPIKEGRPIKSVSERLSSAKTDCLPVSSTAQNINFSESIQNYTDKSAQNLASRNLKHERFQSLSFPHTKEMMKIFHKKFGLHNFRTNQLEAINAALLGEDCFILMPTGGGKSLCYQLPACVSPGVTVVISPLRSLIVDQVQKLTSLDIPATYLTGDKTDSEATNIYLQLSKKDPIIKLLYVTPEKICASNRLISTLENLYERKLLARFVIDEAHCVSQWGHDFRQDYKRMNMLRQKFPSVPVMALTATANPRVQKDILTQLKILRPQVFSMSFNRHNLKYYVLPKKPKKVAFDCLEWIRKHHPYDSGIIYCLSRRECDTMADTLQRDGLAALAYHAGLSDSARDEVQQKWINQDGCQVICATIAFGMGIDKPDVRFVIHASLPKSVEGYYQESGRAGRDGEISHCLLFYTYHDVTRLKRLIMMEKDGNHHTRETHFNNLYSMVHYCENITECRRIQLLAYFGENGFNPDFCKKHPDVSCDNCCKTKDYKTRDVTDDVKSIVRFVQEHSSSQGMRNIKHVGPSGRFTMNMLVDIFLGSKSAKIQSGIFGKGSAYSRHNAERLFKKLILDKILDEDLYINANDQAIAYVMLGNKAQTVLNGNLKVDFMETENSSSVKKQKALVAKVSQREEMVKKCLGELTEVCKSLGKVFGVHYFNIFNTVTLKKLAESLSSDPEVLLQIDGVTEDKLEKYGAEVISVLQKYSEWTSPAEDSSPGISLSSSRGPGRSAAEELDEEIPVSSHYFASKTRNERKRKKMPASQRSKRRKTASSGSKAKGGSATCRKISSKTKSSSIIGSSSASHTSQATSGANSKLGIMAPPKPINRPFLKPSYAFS
# Procedure, shortened: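 Forked 20-bp duplex substrate (200 nM, TAMRA/BHQ-2) plus 2 mM ATP added after 15 min compound preincubation with 50 nM enzyme, pH 8.0, poly(dI-dC) 2.5 ug/ml. Strand separation followed by fluorescence (525/598 nm) over 2 h, normalized to enzyme-free and DMSO controls.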
# [15] = Quantitative high throughput screen for delayed death inhibitors of the malarial parasite plastid, 96 hour incubation (AID 488745);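 note: luciferase-expressing P. falciparum in erythrocytes at 2% hematocrit and 0.1% parasitemia; nearly all actives have a fitted effect of over 70% in size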
# Procedure, shortened: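 Growth of reporter-bearing P. falciparum in red cells is measured after 96 h with compound, covering two erythrocytic cycles. Luminescence from the integrated luciferase serves as the growth signal.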
# [16] = Quantitative high throughput screen for delayed death inhibitors of the malarial parasite plastid, 48 hour incubation (AID 488752); note: potency is the fitted concentration of half-maximal effect; nearly all actives have a fitted effect of over 65% in size
# Procedure, shortened: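 One parasite generation (48 h, 37 C, 5% CO2) of luciferase-reporter P. falciparum in erythrocytes is run with test compound; decreased luminescence indicates inhibited growth.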
# [17] = molecular target: M-phase phosphoprotein 8 (Homo sapiens) (UniProt Q99549); experiment: qHTS Validation Assay for Inhibitors for MPP8 Chromodomain Interactions with Methylated Histone Tails (AID 488949); note: potency is the fitted concentration of half-maximal effect; nearly all actives have a fitted effect of over 55% in size
# M-phase phosphoprotein 8 (Homo sapiens), sequence (Q99549 whole entry, looked up): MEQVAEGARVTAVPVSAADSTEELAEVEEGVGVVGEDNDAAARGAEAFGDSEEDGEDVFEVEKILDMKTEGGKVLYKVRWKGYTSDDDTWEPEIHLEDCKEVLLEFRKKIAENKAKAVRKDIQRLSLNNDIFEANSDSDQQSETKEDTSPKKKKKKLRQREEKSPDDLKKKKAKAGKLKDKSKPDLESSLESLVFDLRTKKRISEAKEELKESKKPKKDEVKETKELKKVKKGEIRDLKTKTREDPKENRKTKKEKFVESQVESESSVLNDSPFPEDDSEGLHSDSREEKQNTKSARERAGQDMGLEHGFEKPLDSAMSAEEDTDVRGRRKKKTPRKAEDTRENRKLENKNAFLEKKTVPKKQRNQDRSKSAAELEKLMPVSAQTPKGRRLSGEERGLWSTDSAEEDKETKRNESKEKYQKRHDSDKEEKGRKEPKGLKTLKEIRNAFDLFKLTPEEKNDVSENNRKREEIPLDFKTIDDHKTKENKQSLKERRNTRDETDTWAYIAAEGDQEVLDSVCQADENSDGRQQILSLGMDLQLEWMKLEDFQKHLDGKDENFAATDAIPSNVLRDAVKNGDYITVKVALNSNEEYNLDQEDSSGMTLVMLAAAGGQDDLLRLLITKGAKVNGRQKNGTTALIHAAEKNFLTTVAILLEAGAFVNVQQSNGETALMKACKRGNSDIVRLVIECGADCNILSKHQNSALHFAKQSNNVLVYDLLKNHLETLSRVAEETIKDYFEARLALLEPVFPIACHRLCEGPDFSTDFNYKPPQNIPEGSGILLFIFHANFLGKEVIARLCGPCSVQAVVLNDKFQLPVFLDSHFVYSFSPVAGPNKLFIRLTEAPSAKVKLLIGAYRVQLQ
# Procedure, shortened: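 AlphaScreen read-out: streptavidin donor and nickel chelate acceptor beads (final 10 ug/mL), 30 min in the dark at RT. Complex of 50 nM MPP8 and 50 nM b-H3(1-18)K9me3 peptide had been exposed to compounds for 30 min beforehand.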
# [18] = molecular target: Transient receptor potential cation channel subfamily V member 1 (Homo sapiens) (UniProt Q8NER1); experiment: HTS Assay for Compounds that Act as Enhancers of the Vanilloid Receptor 1 (AID 488979)
# Transient receptor potential cation channel subfamily V member 1 (Homo sapiens), sequence (Q8NER1 whole entry, looked up): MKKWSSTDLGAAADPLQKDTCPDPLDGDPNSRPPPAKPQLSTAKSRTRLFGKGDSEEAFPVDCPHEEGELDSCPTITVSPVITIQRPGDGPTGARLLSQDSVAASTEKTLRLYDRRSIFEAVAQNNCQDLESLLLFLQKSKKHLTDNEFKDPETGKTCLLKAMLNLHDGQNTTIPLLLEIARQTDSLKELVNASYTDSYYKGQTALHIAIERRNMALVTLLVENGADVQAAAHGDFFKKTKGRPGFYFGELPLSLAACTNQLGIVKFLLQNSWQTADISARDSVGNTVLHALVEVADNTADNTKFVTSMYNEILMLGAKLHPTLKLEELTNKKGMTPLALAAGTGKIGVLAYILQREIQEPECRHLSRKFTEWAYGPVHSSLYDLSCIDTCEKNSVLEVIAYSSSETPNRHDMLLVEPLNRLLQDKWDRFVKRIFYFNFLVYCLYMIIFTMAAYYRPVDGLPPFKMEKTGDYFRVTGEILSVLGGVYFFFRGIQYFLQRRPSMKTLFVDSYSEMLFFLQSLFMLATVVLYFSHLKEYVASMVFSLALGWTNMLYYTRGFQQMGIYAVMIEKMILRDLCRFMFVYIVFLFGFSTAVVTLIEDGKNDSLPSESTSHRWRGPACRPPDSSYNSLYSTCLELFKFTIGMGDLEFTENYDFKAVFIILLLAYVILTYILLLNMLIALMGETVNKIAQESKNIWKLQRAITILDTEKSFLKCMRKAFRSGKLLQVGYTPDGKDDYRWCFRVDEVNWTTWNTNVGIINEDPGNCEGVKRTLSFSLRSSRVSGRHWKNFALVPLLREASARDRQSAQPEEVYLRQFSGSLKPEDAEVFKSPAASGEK
# Procedure, shortened: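 Calcium influx kinetics via Fluo-8 (480/520 nm) in TRPV1-expressing cells, 2000/well cultured overnight at 35.5C. Compound-alone read 3 min (agonist phase), followed by EC20 capsaicin challenge for 2 min (enhancer phase).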
# [19] = molecular target: Thyrotropin receptor (Homo sapiens) (UniProt P16473); experiment: qHTS Assay for Antagonists of the Thyroid Stimulating Hormone Receptor (AID 488980)
# Procedure, shortened: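 TSHR-HEK293 cells; 70 uM RO 20-1724 PDE inhibitor; compound + EC80 TSH (4 nM final); anti-cAMP cryptate antibody/cAMP-d2 in lysis buffer, 30 min RT; HTRF 665/620 nm read.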
# [20] = molecular target: Thyrotropin-releasing hormone receptor (Homo sapiens) (UniProt P34981); experiment: qHTS for Small Molecule Agonists and Allosteric Enhancers of Human TRH Receptor: Validation Screen for Agonists (AID 493127;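 active = calcium activation more than 3 SD above the typical response in the agonist read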;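 note: intracellular calcium rise by fluo-8 fluorescence before TRH EC20 addition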); conditions: TRH receptor agonist cell assay; at 2 µM; stronger effect = higher value
# Procedure, shortened: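 Gq-coupled calcium mobilization in TRHR cells after compound addition, monitored kinetically with fluo-8 dye on an FDSS reader.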
# [21] = Validation screen for small molecules that induce DNA re-replication in SW480 colon adenocarcinoma cells (AID 504364)
# Procedure, shortened: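 Cells are treated 48 hr with test compound, stained 40 min with Hoechst at 37 C, and scanned for nuclear fluorescence; compounds inducing re-replication increase nuclei with elevated intensity.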
# [22] = Confirmatory qHTS for small molecule stabilizers of the endoplasmic reticulum resident proteome: Secreted ER Calcium Modulated Protein (SERCaMP) assay (AID 1508628); note: potency is the fitted concentration of half-maximal effect; nearly all actives have a fitted effect of over 40% in size
# Procedure, shortened: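 We seeded SH-SY5Y-GLuc-SERCaMP cells, added compounds (three concentrations in the primary run, eleven up to 76.6 uM in confirmation), incubated 16 h, depleted ER calcium with thapsigargin, and read luciferase 4 h later.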
# [23] = molecular target: Cytochrome P450 3A4 (Homo sapiens) (UniProt P08684); experiment: qHTS Assay for Inhibitors and Substrates of Cytochrome P450 3A4 (AID 884); note: nearly all actives have a fitted effect of over 50% in size
# Cytochrome P450 3A4 (Homo sapiens), sequence (P08684 whole entry, looked up): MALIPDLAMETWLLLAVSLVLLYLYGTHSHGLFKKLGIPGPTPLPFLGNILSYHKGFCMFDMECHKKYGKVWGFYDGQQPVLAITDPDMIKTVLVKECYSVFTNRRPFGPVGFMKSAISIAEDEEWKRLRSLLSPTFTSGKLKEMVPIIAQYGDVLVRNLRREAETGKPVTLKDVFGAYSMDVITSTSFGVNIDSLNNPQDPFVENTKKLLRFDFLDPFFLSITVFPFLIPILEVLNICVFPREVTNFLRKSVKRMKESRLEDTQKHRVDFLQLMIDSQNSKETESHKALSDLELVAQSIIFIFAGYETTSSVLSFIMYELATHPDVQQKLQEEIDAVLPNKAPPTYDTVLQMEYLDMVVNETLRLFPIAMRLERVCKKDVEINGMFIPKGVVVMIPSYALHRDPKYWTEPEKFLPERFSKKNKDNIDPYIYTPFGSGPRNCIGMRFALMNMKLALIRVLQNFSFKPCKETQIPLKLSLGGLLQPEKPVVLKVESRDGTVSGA
# Procedure, shortened: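 20 nM human CYP3A4 with 25 uM Luciferin-PPXE (at KM) in 200 mM KPO4, preincubated 10 min with compound; NADPH regeneration started a 60 min RT reaction. Luciferin detected by luminescence, normalized to 57 uM ketoconazole as full inhibition.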
# [24] = Confirmation and Secondary Assay for Modulators of Hemoglobin Beta Chain Splicing at IVS2 705 locus (AID 930);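 note: HeLa cells stably expressing the EGFP-705 splicing reporter; GFP fluorescence per well restored by corrected splicing of the IVS2-705 intron in EGFP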
# Procedure, shortened: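 HeLa EGFP-705 reporter; 500 cells/well, o/n 37C 5% CO2; cpd 2 d; 488 ex/500-520 em laser scan; total peak GFP intensity/well. Ref: 500 nM […] antisense PNA.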
# [25] = qHTS Assay for Lipid Storage Modulators (AID 1519; calls by dose curve); conditions: Drosophila S3 cells, BODIPY lipid droplet/cell ratio, laser cytometry, cells loaded with oleic acid
# Procedure, shortened: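 Cells seeded at 5,000 per well were treated with compounds over a concentration series and loaded with oleic acid (400 uM, as added). Lipid droplet fluorescence (488 nm excitation, 500-530 nm channel) was read by laser-scanning cytometry and normalized to 20 uM Triacsin C.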
# [26] = Counterscreen qHTS for small molecule stabilizers of the endoplasmic reticulum resident proteome: GLuc-NoTag assay (AID 1508627);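 note: SH-SY5Y cells given compound then 100 nM thapsigargin to empty ER calcium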
# Procedure, shortened: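 Luminescence of Gaussia luciferase secreted into the medium (coelenterazine, 0.07x final, unlysed cells) was the read-out. Human SH-SY5Y neuroblastoma cells constitutively secreting untagged GLuc received compound for 19 h, then 100 nM thapsigargin for 4 h.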
# [27] = Cell Viability qHTS for small molecule stabilizers of the endoplasmic reticulum resident proteome (AID 1508629); conditions: cell viability counter-screen, 100 nM thapsigargin for final 4 h;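 note: human SH-SY5Y neuroblastoma cells carrying the GLuc-SERCaMP reporter; compound exposure about 46 h in total before the viability read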
smiles,measurement,setting,value
Cc1cc(-c2nnc3n2CCCCC3)c(C)n1-c1cccnc1,outcome,[1],inactive
O=C(Nc1ncc(Cc2ccc(C(F)(F)F)cc2)s1)c1cnc(-c2ccccc2)o1,outcome,[1],inactive
CCc1nn2c(=O)c(F)c(N3CCNCC3)nc2s1,outcome,[1],inactive
C=CCN1CCc2cccc3c2C1Cc1ccc(O)c(O)c1-3 (configuration not stated),Potency,[2],inactive
same,outcome,[3],inactive
same,Potency,[4],inactive
same,Potency,[5],2820 nM (active)
same,Potency,[6],2000 nM (active)
same,Potency,[7],2820 nM (active)
same,Potency,[8],2000 nM (active)
same,Potency,[9],2820 nM (active)
same,Potency,[10],2510 nM (active)
same,Potency,[11],2000 nM (active)
same,Potency,[12],inactive
same,outcome,[13],inactive
same,outcome,[14],inactive
same,Potency,[15],inactive
same,Potency,[16],10400 nM (active)
same,Potency,[17],6310 nM (active)
same,outcome,[18],inactive
same,outcome,[19],inactive
same,activation,[20],-2.75% (inactive)
same,outcome,[21],inactive
same,Potency,[22],39800 nM (active)
CC(=O)C1=C(O)C2C3c4c[nH]c5cccc(c45)CC3C(C)(C)N2C1=O (configuration not stated),Potency,[23],inactive
same,Potency,[24],inactive
same,"activity change, negative = inhibition",[25]; at 57.5 µM (top of the series),8.13% (inactive)
same,max response,[25]; measured here: cell count channel max response,15.9%
same,max response,[25]; measured here: lipid channel max response,22.7%
same,outcome,[26],inactive
same,max response,[27],-5.15% (inactive)
C[n+]1cc(P(=S)(c2ccccc2)c2ccccc2)n2ccccc21,outcome,[1],inactive
CN1CCN(c2cnc3c(O)ccc(C(=O)O)c3c2)CC1,outcome,[1],inactive
N#Cc1nc(-c2cccc3ccccc23)oc1NCc1ccccc1,outcome,[1],inactive
COc1cccc(CNc2ccc(S(=O)(=O)Nc3nccs3)cc2)c1OC,outcome,[1],inactive
Cc1cc(-c2nnc3n2CCCCC3)c(C)n1-c1ccc(C(C)(C)C)cc1,outcome,[1],inactive
Cn1cc(Cl)c(C2N=C(Nc3nc4ccccc4o3)NC3=C2C(=O)CCC3)n1 (configuration not stated),outcome,[1],inactive
